Artemis endo inh – Artemis endonuclease inhibitors, primary screen, biochemical, fluorescence intensity, FAM/BHQ-1 hairpin substrate; recombinant Artemis, quenched FAM hairpin cleavage fluorescence; inhibition, % at 10 µM; 0.78% of 30,000 active; AID 686954, 2013;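 active = at 10 µM dose, at least 30% inhibition, measured as corrected fluorescence normalized to stimulator and neutral control wells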
Target sequence (Q96SD1 whole entry, looked up): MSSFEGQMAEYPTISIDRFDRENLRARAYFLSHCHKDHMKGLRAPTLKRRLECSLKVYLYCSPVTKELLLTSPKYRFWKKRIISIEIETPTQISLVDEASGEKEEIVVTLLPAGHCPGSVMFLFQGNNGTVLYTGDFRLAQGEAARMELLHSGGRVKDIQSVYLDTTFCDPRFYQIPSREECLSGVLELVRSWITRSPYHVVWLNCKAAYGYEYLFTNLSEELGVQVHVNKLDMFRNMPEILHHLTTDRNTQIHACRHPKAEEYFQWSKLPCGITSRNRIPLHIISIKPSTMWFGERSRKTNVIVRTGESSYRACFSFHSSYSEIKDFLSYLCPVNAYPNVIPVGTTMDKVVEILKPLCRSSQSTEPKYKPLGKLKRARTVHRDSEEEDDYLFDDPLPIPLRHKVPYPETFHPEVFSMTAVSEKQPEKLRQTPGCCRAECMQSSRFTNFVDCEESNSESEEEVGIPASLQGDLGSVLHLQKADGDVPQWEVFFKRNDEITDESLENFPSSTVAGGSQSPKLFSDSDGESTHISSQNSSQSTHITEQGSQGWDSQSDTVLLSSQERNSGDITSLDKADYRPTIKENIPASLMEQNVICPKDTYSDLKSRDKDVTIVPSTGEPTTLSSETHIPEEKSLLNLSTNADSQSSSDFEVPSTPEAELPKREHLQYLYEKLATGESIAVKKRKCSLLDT
A number is an active result; – = inactive. This is one part of a sample in which hits are shown more often than they occur.

SMILES	Artemis endo inh
COc1ccc(S(=O)(=O)N2CCCN(CC(=O)C(C)(C)C)CC2)cc1	–
O=c1cc(-c2ccccc2)nc2nc(CCc3ccccc3)[nH]n12	–
CCOC(=O)C1CCN(C(=O)c2cc3cc4cc(OC)ccc4nc3o2)CC1	–
Cc1cc(C)n(-c2nc(NC(C)(C)C)nc(NC(C)(C)C)n2)n1	–
O=c1c(O)c(-c2ccc3c(c2)OCO3)oc2ccccc12	–
O=C(/C=C/c1ccccc1)c1cc(Br)ccc(=O)c1O	36
CCOC(=O)Nc1sc2c(c1C#N)CCC(C)C2 (centres undefined)	–
O=c1c2c(nc(NCCO)n1CC1CCCCC1)-c1ccccc1CC21CCCC1	–
CCCOc1ccc(CSC2=NCCN2)cc1[N+](=O)[O-]	–
CN(NC(=O)c1cccc(Cl)c1)c1nc(-c2ccccc2)nnc1C(F)(F)F	–
O=S(=O)(c1ccc2nc(-c3ccco3)c(-c3ccco3)nc2c1)N1CCOCC1	–
CNC(=O)c1snnc1-c1ccccc1	–
Cc1nc2cc(-c3ccsc3-n3c(C)ccc3C)[nH]n2c(=O)c1Cl	30
O=C(NCCC1=CCCCC1)C1COc2ccccc2O1 (centres undefined)	–
Cc1cc(C(C)(C)C)ccc1OCCN1CCCC1	–
Cc1ccc2c(c1)c1c3n2CCN(C(=O)CN2CCN(C)CC2)C3CCC1 (centres undefined)	–
Cc1cc(Cl)ccc1OCCCC(=O)NO	63
CCOC(=O)N1CCN(c2ccc(C(=O)c3ccccc3)cc2F)CC1	–
O=S(=O)(Nc1ccc(F)cc1)c1ccc(NC(=S)Nc2ccccc2)cc1	–
COc1cccc(-n2nc(-c3ccnn3-c3ccc(F)cc3)c(=O)n(C)c2=O)c1	–
O=C(CSc1ncnc2c1nnn2-c1ccc(F)cc1)NCC1CCCO1 (centres undefined)	–
Cc1cc(=O)n2[nH]c(-c3ccc(Cl)cc3)cc2n1	–
CC(C)CC(=O)NC(=S)Nc1nc(-c2cccc3ccccc23)cs1	–
Cc1ccc(-c2cc(C(F)(F)F)n3ncc(C(=O)N4CCN(C)CC4)c3n2)cc1	–
N=c1c2c(n(Cc3ccccc3)c3c1CCC3)CCC2	–
SMILES	Artemis endo inh
O=C(NC1CCCCCCC1)c1ccccc1O	–
COc1cccc(/C=N/NC(=O)c2ccc(-c3ccccc3)cc2)c1O	–
CCOC(=O)N1CCN(C(=O)c2ccc(N3C(=O)c4ccccc4C3=O)cc2)CC1	–
COc1cc(-c2cc(C(=O)O)c3c(OC)c(OC)c(OC)cc3n2)ccc1O	–
COc1ccc(/C=N/NC(=O)c2nc(-c3ccccc3)cc(-c3ccccc3)n2)cc1	35
CC1CC(C)CN(C(=O)Cn2c(=O)n(CCCCC(=O)NC3CCCC3)c(=O)c3ccccc32)C1 (centres undefined)	–
Cc1cc(NS(=O)(=O)c2ccc(NC(=S)NC(=O)c3ccc(Cl)cc3Cl)cc2)no1	30
Cc1nc(C)c(C(=O)Nc2ccccc2)s1	–
CCOC(=O)CNC(=O)CSc1nnc(-c2ccccc2)n1Cc1ccco1	–
CC(=O)Nc1ccc(Oc2sc(C(=O)c3ccccc3)c(N)c2C#N)cc1	–
COC(=O)c1ccc(Oc2nc3c(c(=O)n(C)c(=O)n3C)n2CCC(C)C)cc1	–
CCN1CCCC1CNS(=O)(=O)c1ccc(C(=O)Nc2ccccc2)cc1 (centres undefined)	–
Clc1ccc(-n2cccc2/C=N/n2cnnc2)cc1	–
COc1ccc(Br)cc1/C=N/NC(=O)c1nc(-c2ccccc2)n2c1CCCCC2	30
CCOC(=O)c1[nH]c(=O)[nH]c1CSc1nc(C)cc(C)n1	–
Cc1ccc(Nc2cc(C)nc3nnnn23)cc1	–
Clc1ccc(-c2cn3c(n2)CCC3)cc1	–
Cc1ccc(OCc2nnc(SCC(=O)Nc3ccc4c(c3)OCCO4)n2Cc2ccco2)cc1	–
Cc1ccccc1Cn1cc(/C=N/n2cnnc2)c2ccccc21	–
C/C(CC(=O)Nc1ccc(N(C)C)cc1)=N\NC(=O)c1ccccn1	33
O=C(CCSc1nc(-c2ccc3c(c2)OCO3)cc(C(F)(F)F)n1)NCc1ccccc1	–
CC(C)c1nc(SCC(=O)Nc2cccc(S(N)(=O)=O)c2)n[nH]1	–
CCOC(=O)C1CCN(C(=O)c2c(-c3c(Cl)cccc3Cl)noc2C)CC1	–
O=C(NC(=S)Nc1ccc2[nH]ncc2c1)c1ccccc1	–
CC(C)Oc1cccc(C(=O)NC(=S)Nc2cccc(C(F)(F)F)c2)c1	–
SMILES	Artemis endo inh
COc1ccc(C2C(C(=O)c3ccc(C)o3)=C(O)C(=O)N2c2cc(C)on2)cc1OC (centres undefined)	–
COc1cccc(/C=N/NC(=O)c2[nH]c(C)c(C(=O)N/N=C/c3cccc(OC)c3O)c2C)c1O	91
O=C(COC(=O)c1cc(-c2ccc(Cl)s2)nc2ccccc12)NCc1ccco1	32
O=C1/C(=C\c2ccco2)SC(=S)N1Cc1ccccc1	–
Cc1csc(Nc2ccccc2C(F)(F)F)n1	–
CC(C)n1c(=N)c(C(=O)NCCc2ccccc2)cc2c(=O)n3ccccc3nc21	–
COC(=O)[C@@H]1[C@@H](C#N)C2(c3ccccc3-c3ccccc32)N(c2ccc(Cl)cc2)N1C#N	40
CCOC(=O)c1[nH]c2ccc(F)cc2c1N=C(C)N(CC)CC	–
O=C(Nc1nc(-c2ccc(S(=O)(=O)N3CCCC3)cc2)cs1)C1COc2ccccc2O1 (centres undefined)	–
O=C(c1ccco1)N1C2C=CC(C2)C1(C(F)(F)F)C(F)(F)F (centres undefined)	–
COc1ccc(OC)c(Nc2nc(N)nc(-c3cc4ccccc4o3)n2)c1	–
N=c1c(C(=O)NCc2ccc(F)cc2)cc2c(=O)n3ccccc3nc2n1Cc1ccco1	–
CCOc1ccc(S(=O)(=O)N(CC(=O)N/N=C/c2ccc(-c3ccc([N+](=O)[O-])cc3)o2)c2ccccc2)cc1	–
CC(=O)N(/N=C1\Sc2ccccc2C1=O)c1ccccc1	31
CCCc1nnc(SCc2ccc(C(=O)OC)o2)n1N	–
Cc1ccc(Nc2cc(C)nn2-c2nc(C)cc(=O)[nH]2)cc1	35
O=C(O)COc1ccc(-c2nnn(Cc3ccccc3F)n2)cc1	–
Cc1cc(-c2csc(N)n2)c(C)n1C	31.8
COc1ccc(-c2nn(-c3ccccc3)cc2C(=O)Nc2nccs2)cc1	47
CCn1cc(C(=O)N[C@H](C)c2ccccc2)c(=O)c2cc(F)c(N3CCN(C)CC3)cc21	–
Cc1nn(-c2ccc(F)cc2)c2sc(C(=O)OC3CCOC3=O)cc12 (centres undefined)	–
O=C(Nc1cccc(C(F)(F)F)c1)c1ccc2nc(-c3ccco3)c(-c3ccco3)nc2c1	42
CCCCN(CC)S(=O)(=O)c1ccc(C(=O)Nc2nnc(-c3ccccc3Cl)o2)cc1	–
COc1ccc(C(=O)/C=C/N(C)C)cc1OC	–
Cc1cc(Cl)ccc1OCCCC(=O)NCC1CCCO1 (centres undefined)	–
SMILES	Artemis endo inh
CCN1CCn2c3c(c4cc(Br)ccc42)CCCC31 (centres undefined)	–
Cc1ccc(-n2nnc3c(SCC(=O)NCC4CCCO4)ncnc32)cc1 (centres undefined)	–
COc1cccc(NC(=O)CNC(=O)c2ccccc2)c1	–
O=C(c1ccccc1-c1nc2ccccc2[nH]1)N1CCCCC1	–
CCN1CCC(=NNC(=O)CC23CC4CC(CC(C4)C2)C3)CC1	–
O=C(Nc1cccnc1)c1cnn2c(C(F)F)cc(C3CC3)nc12	–
O=C(Cn1nnc2ccccc21)C1CC1	–
CSC1=N/C(=C\c2ccc(C)o2)C(=O)S1	–
